# The supplement of paper PMC10127200
# Structures can show the parent of a compound that is named as a salt.
# Tested on: HEPG2
# Test: Euclidean distance of Cell Painting phenotypic profile (signed KS, 77 features) to DMSO centroid (dimensionless distance); 5 or 10 uM (library dependent); higher = stronger phenotypic change vs DMSO (phenoactivity)
# Settings: 48 h
# Summary of the method: (§1)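 At 10 or 5 uM, as set by the library, and 0.1% DMSO final, compounds were applied for 48 h to five cancer lines and one healthy fibroblast line. Stained cells were imaged confocally at 20X in 9 fields per well, and Harmony extracted 77 features scored as signed Kolmogorov-Smirnov statistics against vehicle wells on the same plate. Profiles underwent plate-position correction, correlation weighting and replicate averaging at the top dose. Phenoactivity is the Euclidean distance from each such profile to the median vehicle profile.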
row,Compound,Euclidean distance
1,CC(C)=CCOc1ccc(/C=C/C(=O)c2ccc(OCC=C(C)C)cc2OCC(=O)O)cc1 [Sofalcone],0.922
2,Cc1ccc(Nc2nccc(N(C)c3ccc4c(C)n(C)nc4c3)n2)cc1S(N)(=O)=O,1.93
3,NC12CC3CC(CC(C3)C1)C2 [Amantadine HCl],0.485
4,CC(C)NCC(O)COc1ccc(CCOCC2CC2)cc1 (configuration not stated) [Betaxolol],1.64
5,O=C1NS(=O)(=O)c2ccccc21 [Saccharin],0.461
6,Cc1cc(OCc2nnc(SC3CCCC3)n2-c2cccnc2)ccc1-c1ccc(S(C)(=O)=O)cc1,3.86
7,Cc1ccc(C(=O)N(CCCN)[C@@H](c2oc3cc(Cl)ccc3c(=O)c2Cc2ccccc2)C(C)C)cc1,2.19
8,COc1cc2ncc(-c3ccccc3)nc2cc1OC [Tyrphostin AG 1296],1.42
9,COc1c(C)c(C(=O)c2ccc(N)c(C(=O)O)c2)n2ccccc12,0.969
10,CC[C@@H](Nc1c(Nc2cccc(C(=O)N(C)C)c2O)c(=O)c1=O)c1ccc(C)o1,0.633
11,CN[C@H]1C(=O)N[C@@H]2Cc3ccc(cc3)Oc3cc4cc(c3O[C@@H]3O[C@H](C(=O)O)[C@@H](O)[C@H](O)[C@H]3NC(=O)CCCCCCCCC(C)C)Oc3ccc(cc3Cl)[C@@H](O)[C@@H]3NC(=O)[C@H](NC(=O)[C@@H]4NC(=O)[C@@H](NC2=O)c2cc(cc(O)c2Cl)Oc2cc1ccc2O)c1ccc(O)c(c1)-c1c(O[C@H]2O[C@H](CO)[C@@H](O)[C@H](O)[C@@H]2O)cc(O)cc1[C@@H](C(=O)NCCCN(C)C)NC3=O [Dalbavancin],0.566
12,CCCCNC(=O)NS(=O)(=O)c1ccc(C)cc1 [Tolbutamide],0.337

# Tested on: OVCAR4
# Test: as above
# Settings: 48 h
# Summary of the method: as §1
row,Compound,Euclidean distance
1,O=C(CCc1ccc(O)cc1)c1c(O)cc(O)cc1O [Phloretin],0.792
2,CS(=O)(=O)c1ccc([C@@H](O)[C@@H](CO)NC(=O)C(Cl)Cl)cc1 [Thiamphenicol],1.15
3,O=C(O)Cc1ccccc1Nc1c(Cl)cccc1Cl [Diclofenac Epolamine],1.22
4,CCCCCCCCCC(=O)OC1(c2ccc(Cl)cc2)CCN(CCCC(=O)c2ccc(F)cc2)CC1 [Haloperidol Decanoate],1.26
5,CCCCc1nc(-c2ccc(OCCCN(CC)CC)cc2)cn1-c1ccc(Oc2ccc(Cl)cc2)cc1 [Azeliragon],1.71
6,CC(C)(C)NCC(O)c1cc(O)cc(O)c1 (configuration not stated) [Terbutaline Sulfate],0.825
7,CCCCOC(=O)c1ccc(N)cc1 [Butamben],1.03
8,CN(C)CCCN1c2ccccc2Sc2ccccc21 [Promazine hydrochloride],1.58
9,COCCCN1CCC(NC(=O)c2cc(Cl)c(N)c3c2OCC3)CC1 [Prucalopride Succinat],0.827
10,O=C(O)C(O)C(O)C(=O)O (configuration not stated) [Tartaric acid],0.632
11,CCc1c(C)[nH]c2c1C(=O)C(CN1CCOCC1)CC2 (configuration not stated) [Molindone hydrochloride],0.874
12,COc1ccc(COc2ccc(Cc3cnc(N)nc3N)cc2OC)cc1,0.792
13,CCCCCCCCCCCCC[N+](C)(C)Cc1ccccc1 [Benzalkonium chloride],2.53
14,CCCNS(=O)(=O)Nc1ncnc(OCCOc2ncc(Br)cn2)c1-c1ccc(Br)cc1 [Macitentan],0.809
15,CC(C)NNC(=O)c1ccncc1 [Iproniazid],1.18
16,CC(C)(S)[C@@H](N)C(=O)O [Penicillamine],1.22
17,Oc1c2ccccc2c2c3c(cccc13)N=N2,0.655
18,Nc1ncnc2c1c(-c1cccc(OCc3ccccc3)c1)cn2C1CC(CN2CCCC2)C1 (configuration not stated),1.87
19,Fc1ccc([C@@H]2CCNC[C@H]2COc2ccc3c(c2)OCO3)cc1 [Paroxetine HCl],1.54
20,COc1ccc(-c2nc3cc(C4=NNC(=O)CC4C)ccc3[nH]2)cc1 (configuration not stated) [Pimobendan],1.02

row,Compound,Euclidean distance
1,CCN(CC)CCNC(=O)c1c(C)[nH]c(/C=C2\C(=O)Nc3ccc(F)cc32)c1C [Sunitinib],2.86
2,CCCCCCCCCC(=O)N[C@H]1[C@H](Oc2c3cc4cc2Oc2ccc(cc2Cl)[C@@H](O[C@@H]2O[C@H](CO)[C@@H](O)[C@H](O)[C@H]2NC(C)=O)[C@@H]2NC(=O)[C@H](NC(=O)[C@@H]4NC(=O)[C@H]4NC(=O)[C@@H](Cc5ccc(c(Cl)c5)O3)NC(=O)[C@H](N)c3ccc(O)c(c3)Oc3cc(O)cc4c3)c3ccc(O)c(c3)-c3c(OC4O[C@H](CO)[C@@H](O)[C@H](O)[C@@H]4O)cc(O)cc3[C@@H](C(=O)O)NC2=O)O[C@H](CO)[C@@H](O)[C@@H]1O (some centres not stated) [Teicoplanin],1.07
3,COC(=O)C1=C(C)NC(C)=C(C(=O)OCCN2CCN(C(c3ccccc3)c3ccccc3)CC2)C1c1cccc([N+](=O)[O-])c1 (configuration not stated) [Manidipine 2HCl],1.95
4,C#CCN(C)CCCOc1ccc(Cl)cc1Cl [Clorgyline HCl],0.745
5,Nc1nccs1 [Aminothiazole],1.9
6,COc1nc(C)nc(Cl)c1NC1=NCCN1 [Moxonidine],1.43
7,COc1ccccc1N1CCN(CCN2C(=O)CC3(CCCC3)CC2=O)CC1,1.54
8,O=C(NCc1c(F)cc(F)cc1F)c1cn2c(c(O)c1=O)C(=O)N1[C@H]3CC[C@H](C3)O[C@@H]1C2 [Bictegravir],2.99
9,CC(C)=CCOc1ccc(/C=C/C(=O)c2ccc(OCC=C(C)C)cc2OCC(=O)O)cc1 [Sofalcone],1.08
10,Cc1ccc(Nc2nccc(N(C)c3ccc4c(C)n(C)nc4c3)n2)cc1S(N)(=O)=O,1.6
11,NC12CC3CC(CC(C3)C1)C2 [Amantadine HCl],0.875
12,CC(C)NCC(O)COc1ccc(CCOCC2CC2)cc1 (configuration not stated) [Betaxolol],1.14
13,O=C1NS(=O)(=O)c2ccccc21 [Saccharin],0.73
14,Cc1cc(OCc2nnc(SC3CCCC3)n2-c2cccnc2)ccc1-c1ccc(S(C)(=O)=O)cc1,3.73
15,Cc1ccc(C(=O)N(CCCN)[C@@H](c2oc3cc(Cl)ccc3c(=O)c2Cc2ccccc2)C(C)C)cc1,3.2
16,COc1cc2ncc(-c3ccccc3)nc2cc1OC [Tyrphostin AG 1296],1.6
17,COc1c(C)c(C(=O)c2ccc(N)c(C(=O)O)c2)n2ccccc12,1.32
18,CC[C@@H](Nc1c(Nc2cccc(C(=O)N(C)C)c2O)c(=O)c1=O)c1ccc(C)o1,0.96
19,CN[C@H]1C(=O)N[C@@H]2Cc3ccc(cc3)Oc3cc4cc(c3O[C@@H]3O[C@H](C(=O)O)[C@@H](O)[C@H](O)[C@H]3NC(=O)CCCCCCCCC(C)C)Oc3ccc(cc3Cl)[C@@H](O)[C@@H]3NC(=O)[C@H](NC(=O)[C@@H]4NC(=O)[C@@H](NC2=O)c2cc(cc(O)c2Cl)Oc2cc1ccc2O)c1ccc(O)c(c1)-c1c(O[C@H]2O[C@H](CO)[C@@H](O)[C@H](O)[C@@H]2O)cc(O)cc1[C@@H](C(=O)NCCCN(C)C)NC3=O [Dalbavancin],0.603
20,CCCCNC(=O)NS(=O)(=O)c1ccc(C)cc1 [Tolbutamide],0.856
